Results from ChEMBL document CHEMBL3433997, “St. Jude Leishmania screening dataset” (2016).

Legend:
Assay type in all cases: functional
[1] = target: Solute carrier family 2, facilitated glucose transporter member 1 (Homo sapiens) (UniProt P11166); test: ST_JUDE_LEISH: Cytotoxicity at 2uM final concentration against transgenic Leishmania Mexicana promastigotes LmGLUT1 that are glucose transport deficient and complemented with the human glucose transporter GLUT1. Activity is measured by DNA content using SYBR green in vitro
Solute carrier family 2, facilitated glucose transporter member 1 (Homo sapiens), sequence (P11166 whole entry): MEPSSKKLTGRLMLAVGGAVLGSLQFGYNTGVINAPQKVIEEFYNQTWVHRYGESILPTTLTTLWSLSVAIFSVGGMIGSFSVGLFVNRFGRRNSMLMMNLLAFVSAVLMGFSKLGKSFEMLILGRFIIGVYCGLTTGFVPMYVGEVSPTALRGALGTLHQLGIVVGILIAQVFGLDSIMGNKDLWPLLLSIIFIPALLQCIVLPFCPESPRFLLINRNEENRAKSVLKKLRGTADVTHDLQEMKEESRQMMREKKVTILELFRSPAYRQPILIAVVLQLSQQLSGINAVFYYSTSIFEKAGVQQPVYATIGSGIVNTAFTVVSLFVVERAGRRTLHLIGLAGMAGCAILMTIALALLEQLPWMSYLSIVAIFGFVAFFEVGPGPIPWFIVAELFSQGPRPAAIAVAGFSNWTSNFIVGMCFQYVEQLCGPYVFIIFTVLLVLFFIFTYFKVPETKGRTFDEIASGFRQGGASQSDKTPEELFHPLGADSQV

[2] = target: Hexose transporter 1 (Plasmodium falciparum) (UniProt O97467); test: ST_JUDE_LEISH: Cytotoxicity at 2uM final concentration against transgenic Leishmania Mexicana promastigotes LmPfHT that are glucose transport deficient and complemented with the Plasmodium falciparum hexose transporter. Activity is measured by DNA content using SYBR green in vitro
[3] = target: Glucose transporter (Leishmania mexicana) (UniProt O61059); test: ST_JUDE_LEISH: Cytotoxicity at 2uM final concentration against transgenic Leishmania Mexicana promastigotes LmGT2 that are glucose transport deficient and complemented with the L. Mexicana glucose transporter 2. Activity is measured by DNA content using SYBR green in vitro

## Cc1cc(N[C@@H](Cc2ccccc2)C(=O)NCc2cccs2)nc(NCCc2ccccn2)n1
[1]
  inhibition: 6.58%
[2]
  inhibition: 3.27%
[3]
  inhibition: 1.45%

## N#Cc1ccc(CN2CCCN(Cc3cccc(NC(=O)c4ccc(-c5ccccc5)cc4)c3)CC2)cc1
[1]
  inhibition: 1.73%
[2]
  inhibition: 9.67%
[3]
  inhibition: 4.12%

## CCc1ccc(CN2CCC(CN(c3ccc(N4CCOCC4)c(F)c3)S(=O)(=O)c3ccc(C(C)(C)CC)cc3)CC2)cc1
[1]
  inhibition: 3.54%
[2]
  inhibition: 0.74%
[3]
  inhibition: 3.68%

## O=c1ccc2ncc(Cl)c3c2n1CC3CN1CCC(NCc2cc3c(cn2)OCCO3)CC1 (centres undefined)
[1]
  inhibition: 8.8%
[2]
  inhibition: 14.5%
[3]
  inhibition: 5.05%

## Cc1cccnc1CNc1nccc2c(C)c(C)[nH]c12
[1]
  inhibition: 2.2%
[2]
  inhibition: 2.33%
[3]
  inhibition: -0.37%

## COc1cc(NC(=O)CCCCCCCN2CCN(C)CC2)c2ncccc2c1
[1]
  inhibition: 5.39%
[2]
  inhibition: 3.78%
[3]
  inhibition: 1.09%

## Cc1cc(O)nc(NC#N)n1
[1]
  inhibition: 2.54%
[2]
  inhibition: 3.15%
[3]
  inhibition: 2.82%

## O=C(Cc1c[nH]cn1)Nc1cccc(-c2ccc(-c3nc4cc(F)ccc4[nH]3)cc2)c1
[1]
  inhibition: 9.26%
[2]
  inhibition: 10.1%
[3]
  inhibition: 7.18%

## CCCCCCN(CCCCCC)CCCCNc1c2ccc(Cl)cc2nc2ccc(OC)cc12
[1]
  inhibition: -3.87%
[2]
  inhibition: 0.39%
[3]
  inhibition: 0.56%

## O=C(Nc1cc(=O)[nH]c2nc(-c3ccccc3)nn12)C1CCCCC1
[1]
  inhibition: 2.3%
[2]
  inhibition: 2.44%
[3]
  inhibition: 3.26%

## c1cc(C2=NC3CCCCC3N2)ccc1OCCCCCOc1ccc(C2=NC3CCCCC3N2)cc1 (centres undefined)
[1]
  inhibition: 2.83%
[2]
  inhibition: 5.62%
[3]
  inhibition: 1.28%

## Cc1cccc2nc(-c3ccc(-c4ccc(NC(=O)Nc5ccc(Cl)c(Cl)c5)cc4)cc3)[nH]c12
[1]
  inhibition: 2.18%
[2]
  inhibition: 1.99%
[3]
  inhibition: 1.71%

## O=C(Nc1cccc(-c2cccc(-c3nc4cc(F)ccc4[nH]3)c2)c1)c1ccoc1
[1]
  inhibition: 2.86%
[2]
  inhibition: 1.64%
[3]
  inhibition: 4.95%

## COc1ccc(CN2CCC(CNC(C)c3cccc4ccccc34)CC2)cc1 (centres undefined)
[1]
  inhibition: 7.32%
[2]
  inhibition: 12.7%
[3]
  inhibition: 5.96%

## Cc1cc(N[C@@H](CC(C)C)C(=O)NCCc2ccccc2)nc(NCCc2cccs2)n1
[1]
  inhibition: 5%
[2]
  inhibition: 7.09%
[3]
  inhibition: 5.46%

## Cc1cc(N[C@@H](CC(C)C)C(=O)NCCOc2ccccc2)nc(Nc2ccccc2)n1
[1]
  inhibition: 6.84%
[2]
  inhibition: 2.42%
[3]
  inhibition: 1.29%

## Cc1ccc2nc(C)cc(N/N=C/c3ccc([N+](=O)[O-])cc3)c2c1
[1]
  inhibition: 104%
[2]
  inhibition: 101%
[3]
  inhibition: 104%

## CCOC(=O)NC1=NC(C)(C)N(OCc2ccc(Cl)c(Cl)c2)C(NC(=O)OCC)=N1
[1]
  inhibition: 3.54%
[2]
  inhibition: 2.08%
[3]
  inhibition: 2.54%

## Cn1cc(C2CCN(CCCCNC(=O)c3ccc(-c4ccc(C(F)(F)F)cc4)c(CO)c3)CC2)c2ccccc21
[1]
  inhibition: 4.11%
[2]
  inhibition: 3.1%
[3]
  inhibition: 2.35%

## COc1ccc(NC(=O)/C=C/c2ccc(-c3ccccc3)cc2)cc1N1CCN(C)CC1
[1]
  inhibition: 2.62%
[2]
  inhibition: 3.25%
[3]
  inhibition: 0.83%

## N#Cc1c(N)n(CCc2ccc(F)cc2)c2nc3ccccc3nc12
[1]
  inhibition: 1.05%
[2]
  inhibition: 1.58%
[3]
  inhibition: -0.08%

## CC(C)(C)c1ccc(-c2cc3c(ccc4nc(N)nc(N)c43)[nH]2)cc1
[1]
  inhibition: 1.02%
[2]
  inhibition: 1.64%
[3]
  inhibition: -0.3%

## Cc1ccc2[nH]c(-c3ccccc3Nc3ccnc4cc(-c5nccs5)ccc34)nc2c1
[1]
  inhibition: 1.04%
[2]
  inhibition: 4.44%
[3]
  inhibition: 1.35%

## O=C(Nc1ccc(-c2ccc(CN3CCNCC3)cc2)cc1)c1cccc(Cl)c1
[1]
  inhibition: 107%
[2]
  inhibition: 104%
[3]
  inhibition: 104%

## O=C(NNC(=O)c1ccc(CN2CCC(c3nc4ccccc4[nH]3)CC2)cc1)Nc1ccc(Oc2ccccc2)cc1
[1]
  inhibition: 2.4%
[2]
  inhibition: 2.34%
[3]
  inhibition: 1.36%

## Cc1cccc2nc(-c3ccc(-c4ccc(CNCc5cccc(N)c5)cc4)cc3)[nH]c12
[1]
  inhibition: 24.1%
[2]
  inhibition: 30.9%
[3]
  inhibition: 14.9%

## Cc1cc(OCc2ccncc2)cc2c1C(=O)CC(C)(C)O2
[1]
  inhibition: -0.52%
[2]
  inhibition: 2.18%
[3]
  inhibition: 0.39%

## COc1ccc(CC2(CO)CCN(Cc3ccc(O)c(Cl)c3)CC2)cc1
[1]
  inhibition: 9.35%
[2]
  inhibition: 7.92%
[3]
  inhibition: 5.84%

## O=C(NC1CCCCC1)c1csc(C2CCCN(C(=O)c3ccc(O)c(-c4cccc(C(F)(F)F)c4)c3)C2)n1 (centres undefined)
[1]
  inhibition: 0.87%
[2]
  inhibition: 1.44%
[3]
  inhibition: -0.33%

## CC(O)C1CCCCN1C(=O)c1cccc(-c2ccc(-c3nc4cc(F)ccc4[nH]3)cc2)c1 (centres undefined)
[1]
  inhibition: 2.72%
[2]
  inhibition: 5.12%
[3]
  inhibition: 4.37%

## O=C(Nc1cccc(OC2CCN(Cc3ccccc3)CC2)c1)Nc1cccc([N+](=O)[O-])c1
[1]
  inhibition: 3.41%
[2]
  inhibition: 2.74%
[3]
  inhibition: 2.57%

## COCCOCCOCCn1ccc2c3c(N)nc(N)nc3ccc21
[1]
  inhibition: 4.65%
[2]
  inhibition: 1.94%
[3]
  inhibition: 2.29%

## CC(C)(CNC(=O)/C=C/c1ccc(C(F)(F)F)cc1)CNc1cc(=O)c2ccccc2[nH]1
[1]
  inhibition: 1.07%
[2]
  inhibition: -1.76%
[3]
  inhibition: 1.66%
